Reference: PubChem BioAssay AID1611 (NINDS Approved Drug Screening Program, 2009)

assay: HSE-luciferase reporter activators – cell-based (AID 1611); settings: human cells, HSE-luciferase heat shock reporter; stronger effect = higher value

Structure (SMILES) | fold change
C[C@H]1O[C@@H](O[C@H]2[C@@H](O)C[C@H](O[C@H]3[C@@H](O)C[C@H](O[C@H]4CC[C@]5(C)C6CC[C@]7(C)[C@@H](C8=CC(=O)OC8)CC[C@]7(O)C6CC[C@@H]5C4)O[C@@H]3C)O[C@@H]2C)C[C@H](O)[C@@H]1O (some centres not stated) | 78
CCN1C[C@@]2(COC)C3[C@@H](OC)[C@H]4[C@@H]1[C@]3(C(OC)C[C@H]2O)C1C[C@@]2(O)[C@H](OC(=O)c3ccccc3)C1[C@]4(OC(C)=O)[C@@H](O)[C@@H]2OC (some centres not stated) | 0.98
O=c1[nH]oc2c1CCNC2 | 1.02
CC1[C@H](C)OC(=O)CC(O)CC(O)CC(O)CCC(O)C(O)C[C@]2(O)CC(O)C(C(=O)O)C(CC(OC3O[C@H](C)[C@@H](O)[C@H](N)[C@@H]3O)/C=C/C=C/C=C/C=C/CC/C=C/C=C/[C@H](C)[C@H]1O)O2 (some centres not stated) | 1.2
CNC(C)(C)Cc1ccccc1 | 1.1
Cc1cc2c(C(C)C)c(O)c(O)c(C=O)c2c(O)c1-c1c(C)cc2c(C(C)C)c(O)c(O)c(C=O)c2c1O | 0.95
Clc1ccc(COC(Cn2ccnc2)c2ccc(Cl)cc2Cl)c(Cl)c1 (configuration not stated) | 0.8
COc1ccc2c(c1OC)C(=O)O[C@H]2[C@H]1c2cc3c(cc2CCN1C)OCO3 | 0.8
CN(C)[C@@H]1C(=O)C(C(N)=O)=C(O)[C@@]2(O)C(=O)C3=C(O)c4c(O)cccc4[C@@](C)(O)[C@H]3[C@H](O)[C@@H]12 | 1.27
CNC1(c2ccccc2Cl)CCCCC1=O (configuration not stated) | 1.39
CNC(C)C(O)c1ccccc1 (configuration not stated) | 0.96
C#CC1(O)CCC2C3CCC4=CC(=O)CCC4(C)C3CCC21C (configuration not stated) | 0.91
